BoNT F protease: inhibitors of Botulinum neurotoxin F light chain protease | Multiplex microsphere protease cleavage assay, flow cytometry | 360,000 compounds, 0.22% hits | AID 588497 | inhibition, % at 10 µM; in the data active = inhibition above about 35%, passing the limit was not always enough; inconclusive = no clear call, values can overlap the other calls; note: plate controls were buffer without enzyme for full effect and enzyme alone for no effect
MazEF act: increases E. coli MazEF RNase cleavage of RNA; activation, % at 20 µM; P0AE70; FAM/BHQ RNA-DNA oligo cleavage fluorescence, 5 h; 350,000 compounds, 0.32% hits; in the data active = activation above about 50%
Autofluor counter: compound fluorescence in toxin protease inhibitor counterscreen. AID 624483. fluorescence intensity (concentration not given with the values). 360,000 compounds, 3.1% hits. compound autofluorescence counterscreen, microsphere flow cytometry; active compounds read high; in the data active = fluorescence intensity above about 16000; inconclusive = no clear call, values can overlap the other calls
Anthrax LF inh2: inhibitors of Bacillus anthracis lethal factor protease | P15917 | multiplex microsphere protease cleavage assay, LF | inhibition, % at 10 µM | 360,000 compounds, 0.12% hits | AID 588501; note: plate controls were buffer without enzyme for full effect and enzyme alone for no effect
Target sequence (P15917 whole entry, looked up): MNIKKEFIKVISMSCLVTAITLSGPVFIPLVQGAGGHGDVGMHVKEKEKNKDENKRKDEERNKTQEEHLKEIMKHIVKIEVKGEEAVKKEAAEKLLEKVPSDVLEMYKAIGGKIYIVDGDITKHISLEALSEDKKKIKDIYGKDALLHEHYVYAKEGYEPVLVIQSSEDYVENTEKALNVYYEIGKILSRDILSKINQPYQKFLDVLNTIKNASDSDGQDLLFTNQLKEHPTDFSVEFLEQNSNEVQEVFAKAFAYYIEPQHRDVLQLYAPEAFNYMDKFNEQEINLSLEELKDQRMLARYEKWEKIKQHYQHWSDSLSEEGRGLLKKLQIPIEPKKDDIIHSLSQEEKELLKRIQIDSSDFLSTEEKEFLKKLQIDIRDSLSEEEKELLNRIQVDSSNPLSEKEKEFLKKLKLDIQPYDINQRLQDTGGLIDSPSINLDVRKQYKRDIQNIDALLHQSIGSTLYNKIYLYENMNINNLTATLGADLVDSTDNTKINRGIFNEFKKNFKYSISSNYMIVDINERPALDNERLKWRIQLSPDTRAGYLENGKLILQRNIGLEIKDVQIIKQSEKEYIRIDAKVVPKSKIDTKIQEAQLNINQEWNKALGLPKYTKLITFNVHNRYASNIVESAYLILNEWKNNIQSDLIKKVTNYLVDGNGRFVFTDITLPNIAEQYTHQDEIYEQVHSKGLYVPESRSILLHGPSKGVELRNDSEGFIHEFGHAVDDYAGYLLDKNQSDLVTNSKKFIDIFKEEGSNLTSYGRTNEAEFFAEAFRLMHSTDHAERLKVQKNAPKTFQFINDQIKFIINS
BoNT A protease: inhibitors of Botulinum neurotoxin A light chain protease; multiplex microsphere protease substrate cleavage, flow cytometry; inhibition, % at 10 µM; 360,000 compounds, 0.17% hits; note: plate controls were buffer without enzyme for full effect and enzyme alone for no effect
DUSP3 inh: inhibitors of human VHR1 phosphatase (DUSP3); AID 1654; 290,000 compounds, 0.52% hits; recombinant VHR phosphatase, pNPP absorbance; inhibition, % at 13.3 µM; P51452; in the data active = inhibition above about 50%
Starred values were filed as active, the others as inactive; ? = inconclusive; / = no result shown; + = active, no number. Compounds with a hit are over-represented: about 4% of the library has one in this group of screens. Cut-off read from the data, not from the text of the source, unless noted: active = inhibition above about 30%; inconclusive = no clear call, values can overlap the other calls; inactive = below that.

SMILES	BoNT F protease	MazEF act	Autofluor counter	Anthrax LF inh2	BoNT A protease	DUSP3 inh
CC(=O)Nc1cccc(C(=O)Nc2ccccc2C(=O)O)c1	-26	-2	3630	0	-1	6
CC(=O)Nc1ccc(S(=O)(=O)NCCCCNS(=O)(=O)c2ccc(NC(C)=O)cc2)cc1	0	10	3496	0	-3	-28
COC(=O)c1ccccc1NC(=O)COC(=O)c1ccco1	-14	6	9984	2	0	19
COc1ccc2ccccc2c1CN1CCN(C)CC1	7	7	19346*	-17	?	20
Cn1ccnc1SCC(=O)Nc1cc(C(F)(F)F)ccc1N1CCOCC1	1	4	16282*	-1	?	31
COc1ccccc1/C=N/n1c(C)nnc1-n1nc(C)cc1C	0	-1	9769	-2	0	14
O=c1cc(C(F)(F)F)nc(SCc2cccnc2)[nH]1	2	4	5176	0	1	14
Cc1ccc(-c2nnn(CC(=O)N(c3cnc4ccccc4c3)C(C(=O)NC3CCCC3)c3ccncc3)n2)o1 (stereo not drawn)	-1	-9	3859	-4	-1	7
CCn1c(C(=O)NCCCc2ccccc2)cc2sccc21	-3	-17	2390	0	1	29
Cc1ccc(S(=O)(=O)N2CCOCC2)cc1C(=O)Nc1ccc(-c2cn3ccsc3n2)cc1	10	2	4773	0	-1	22
CC1(C)Cc2c(C#N)c(NCCCO)nc(-c3ccccc3)c2CO1	-10	6	5302	-6	-1	21
COc1ccc(C2=Nn3c(nnc3-c3ccccn3)SC2)cc1OC	-1	8	22882*	-1	?	-13
Cc1cc(C)c(NC(=O)CCCn2c(=O)oc3ccccc32)c(C)c1	/	4	/	/	/	/
O=C(NCc1nc2ccccc2[nH]1)C1=C[C@@H](c2ccc(Br)cc2)C[C@@H](OCc2ccc(CO)cc2)O1	-2	-8	3187	-1	-1	0
COC(=O)CSc1ncnc2c1sc1nc(-c3ccco3)c3c(c12)CC(C)(C)OC3	/	/	/	/	/	-9
CC1(C)CC(CC(=O)Nc2ccccn2)C(=O)O1 (stereo not drawn)	-1	-1	23618*	0	-1	21
CCc1c(C)c2ccc(OCC(N)=O)cc2oc1=O	-3	10	24076*	1	-2	10
O=C(CSc1nccc(=O)[nH]1)Nc1ccc(F)c(Cl)c1	0	2	24003*	0	?	-10
CCn1c(C)cc(C(=O)CSc2nnnn2C2CCCC2)c1C	-5	2	3589	-11	0	/
CCOC(=O)Cc1csc(SCC(=O)Nc2cccc(C#N)c2)n1	-16	-3	6416	-10	-2	-6
Cc1cccc(NC(=S)NCc2ccccc2Cl)c1C	37*	6	4243	-13	2	-20
COCCn1c(N2CCN(c3ccc(OC)cc3)CC2)nc2c1c(=O)n(C)c(=O)n2C	6	-1	17764*	-14	6	-18
Cc1cc(C)c(OCC(=O)Nc2cc(C(=O)O)cc(C(=O)O)c2)cc1C	-4	6	4499	-7	0	-16
CC(C)C(=O)NN(C(=O)c1ccccc1)c1ccccc1	-2	4	2667	-1	-1	27
COc1ccccc1CNC(=O)CC(C)c1ccccc1 (stereo not drawn)	?	8	3762	-1	-6	21
SMILES	BoNT F protease	MazEF act	Autofluor counter	Anthrax LF inh2	BoNT A protease	DUSP3 inh
c1ccc(-c2oc3ncnc(NCCCN4CCOCC4)c3c2-c2ccccc2)cc1	-6	-4	26085*	-4	-3	14
CCOc1ccccc1N1CCN(C(=O)CCNS(=O)(=O)c2ccccc2F)CC1	-5	-3	4596	-3	5	/
CC(C(=O)N/N=C/c1ccc(N(C)C)c(Br)c1)N(c1ccccc1)S(C)(=O)=O (stereo not drawn)	-5	4	4951	-2	0	50*
CC(=O)NC(c1cccc([N+](=O)[O-])c1)c1c(OC(C)=O)ccc2ccccc12 (stereo not drawn)	-6	-1	4287	-2	0	/
COC(=O)[C@@H](NC(=O)Nc1ccc2c(c1)OCCO2)C(C)C	-5	0	2544	-2	0	11
Cc1nn(CCc2n[nH]c(=S)n2C2CCCCC2)c(C)c1Br	-7	-3	26154*	-3	-9	23
Cc1cccc2[nH]c3c(N4CCC5(CC4)OCCO5)ncnc3c12	-2	11	22045*	-4	?	10
CCNC(=S)NNC(=O)c1cc(-c2cccc(OCC)c2)nc2ccccc12	-10	-5	11129	-4	-1	15
Cc1nn(-c2ccccc2)c(N2CCCC2)c1/C=N/O	-6	2	24403*	1	-6	19
CCC1CCCCN1CCCNC(=O)C1CCCN(c2ncnc3c2nc2n3CCCCC2)C1 (stereo not drawn)	0	10	5207	-4	0	57*
NC1CCCCC1N=Cc1c(O)n(CCc2ccc(F)cc2)c(=O)[nH]c1=O (stereo not drawn)	45*	-32	?	-6	3	10
Cc1c(Cc2ccccc2)sc(N)c1C(N)=O	/	/	/	/	/	6
C=CCn1c(SCC(=O)NCc2ccccc2)nnc1C1CCCCC1	-2	-3	3173	0	1	24
COc1ccc(N2C(=NC(=O)C3CCCO3)SC3CS(=O)(=O)CC32)cc1 (stereo not drawn)	1	2	5628	2	0	56*
CCOC(=O)CSc1nnc(CSc2nc3sc4c(c3c(=O)[nH]2)CCC4)n1-c1ccccc1	2	-3	21953*	1	0	20
CCOC(=O)C1(Cc2cccc(F)c2)CCN(CCCn2cccn2)CC1	-5	5	3777	-6	-2	21
COc1cc(CO)cc(Br)c1OCC(=O)N1CCCCC1	4	7	21247*	-4	3	15
NC(=O)C1(N2CCCCC2)CCN(Cc2ccc(Br)cc2)CC1	?	6	4483	-5	?	4
Cc1ccc(N2C(=O)[C@@H]3Cc4ccccc4CN3C2=O)cc1	3	6	21075*	-15	2	27
CN(C)CCNC(=O)c1sc2nc(-c3ccccc3)cc(C(F)(F)F)c2c1N	4	31	4395	7	14	16
CCS(=O)(=O)N1CCN(C2Cc3ccccc3C2)CC1	0	9	22089*	-1	?	22
OCC1CCCN(C(=S)NCCc2ccccc2)C1 (stereo not drawn)	-19	-1	4046	0	-1	11
O=C(C1CCN(c2ncnc3c2nc2n3CCCCC2)CC1)N1CCCCC1	4	-38	3857	2	1	52*
C[n+]1cn(/N=C/c2ccccc2)c2ccccc21	2	-4	2041	-1	0	54*
CCCC(O)(c1ccc(OC)cc1)C(CN1CCOCC1)c1ccccc1 (stereo not drawn)	1	-2	2155	-2	0	1

Assay outcomes as filed in PubChem BioAssay.
